# Measured values reported in the supplement of paper PMC8728848.
# About 410 targets per protein were measured; listed, in parts, are those with the strongest signals and a random draw of the rest.
# B1: DEC205 (Homo sapiens), O60449 (protein)
# chain: MRTGWATPRRPAGLLMLLFWFFDLAEPSGRAANDPFTIVHGNTGKCIKPVYGWIVADDCDETEDKLWKWVSQHRLFHLHSQKCLGLDITKSVNELRMFSCDSSAMLWWKCEHHSLYGAARYRLALKDGHGTAISNASDVWKKGGSEESLCDQPYHEIYTRDGNSYGRPCEFPFLIDGTWHHDCILDEDHSGPWCATTLNYEYDRKWGICLKPENGCEDNWEKNEQFGSCYQFNTQTALSWKEAYVSCQNQGADLLSINSAAELTYLKEKEGIAKIFWIGLNQLYSARGWEWSDHKPLNFLNWDPDRPSAPTIGGSSCARMDAESGLWQSFSCEAQLPYVCRKPLNNTVELTDVWTYSDTRCDAGWLPNNGFCYLLVNESNSWDKAHAKCKAFSSDLISIHSLADVEVVVTKLHNEDIKEEVWIGLKNINIPTLFQWSDGTEVTLTYWDENEPNVPYNKTPNCVSYLGELGQWKVQSCEEKLKYVCKRKGEKLNDASSDKMCPPDEGWKRHGETCYKIYEDEVPFGTNCNLTITSRFEQEYLNDLMKKYDKSLRKYFWTGLRDVDSCGEYNWATVGGRRRAVTFSNWNFLEPASPGGCVAMSTGKSVGKWEVKDCRSFKALSICKKMSGPLGPEEASPKPDDPCPEGWQSFPASLSCYKVFHAERIVRKRNWEEAERFCQALGAHLSSFSHVDEIKEFLHFLTDQFSGQHWLWIGLNKRSPDLQGSWQWSDRTPVSTIIMPNEFQQDYDIRDCAAVKVFHRPWRRGWHFYDDREFIYLRPFACDTKLEWVCQIPKGRTPKTPDWYNPDRAGIHGPPLIIEGSEYWFVADLHLNYEEAVLYCASNHSFLATITSFVGLKAIKNKIANISGDGQKWWIRISEWPIDDHFTYSRYPWHRFPVTFGEECLYMSAKTWLIDLGKPTDCSTKLPFICEKYNVSSLEKYSPDSAAKVQCSEQWIPFQNKCFLKIKPVSLTFSQASDTCHSYGGTLPSVLSQIEQDFITSLLPDMEATLWIGLRWTAYEKINKWTDNRELTYSNFHPLLVSGRLRIPENFFEEESRYHCALILNLQKSPFTGTWNFTSCSERHFVSLCQKYSEVKSRQTLQNASETVKYLNNLYKIIPKTLTWHSAKRECLKSNMQLVSITDPYQQAFLSVQALLHNSSLWIGLFSQDDELNFGWSDGKRLHFSRWAETNGQLEDCVVLDTDGFWKTVDCNDNQPGAICYYSGNETEKEVKPVDSVKCPSPVLNTPWIPFQNCCYNFIITKNRHMATTQDEVHTKCQKLNPKSHILSIRDEKENNFVLEQLLYFNYMASWVMLGITYRNNSLMWFDKTPLSYTHWRAGRPTIKNEKFLAGLSTDGFWDIQTFKVIEEAVYFHQHSILACKIEMVDYKEEHNTTLPQFMPYEDGIYSVIQKKVTWYEALNMCSQSGGHLASVHNQNGQLFLEDIVKRDGFPLWVGLSSHDGSESSFEWSDGSTFDYIPWKGQTSPGNCVLLDPKGTWKHEKCNSVKDGAICYKPTKSKKLSRLTYSSRCPAAKENGSRWIQYKGHCYKSDQALHSFSEAKKLCSKHDHSATIVSIKDEDENKFVSRLMRENNNITMRVWLGLSQHSVDQSWSWLDGSEVTFVKWENKSKSGVGRCSMLIASNETWKKVECEHGFGRVVCKVPLGPDYTAIAIIVATLSILVLMGGLIWFLFQRHRLHLAGFSSVRYAQGVNEDEIMLPSFHD
# What was measured:
# Assay in all cases: glycan array binding signal (z-score within array); higher = stronger binding
# Settings in all cases: glycan notation: IUPAC condensed, linker removed
# [1] = molecular target: Fuc(a1-2)Gal(b1-3)GalNAc(b1-3)Gal(a1-4)Gal(b1-4)Glc
# In short: (§1)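 Glycan array data came from 3228 arrays in the Consortium for Functional Glycomics database, and only arrays with an available protein sequence were kept. Glycan names were put into IUPAC-condensed notation, and columns mapping to the same glycan were averaged. The binding signal is a within-array Z-score, averaged across arrays of one protein sequence run at different concentrations or buffers and across linkers. A negative Z-score can be read as non-binding.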
# [2] = molecular target: Fuc(a1-2)Gal(b1-4)[Fuc(a1-3)]GlcNAc(b1-3)Gal(b1-4)[Fuc(a1-3)]GlcNAc(b1-3)Gal(b1-4)[Fuc(a1-3)]GlcNAc
# In short: as §1
# [3] = molecular target: Fuc(a1-3)[Gal(b1-4)]GlcNAc
# In short: as §1
# Gal(a1-2)Gal = molecular target: Gal(a1-2)Gal
# In short: as §1
# Gal(a1-3)Gal(b1-3)GlcNAc = molecular target: Gal(a1-3)Gal(b1-3)GlcNAc
# In short: as §1
# Gal(a1-3)Gal(b1-4)Glc = molecular target: Gal(a1-3)Gal(b1-4)Glc
# In short: as §1
# [4] = molecular target: Gal(b1-3)[Neu5Ac(a2-6)]GalNAc
# In short: as §1
# [5] = molecular target: GlcNAc(b1-3)Gal(b1-3)GalNAc
# In short: as §1
# [6] = molecular target: GlcNAc(b1-4)GlcNAc(b1-4)GlcNAc
# In short: as §1
# [7] = molecular target: GlcNAc(b1-6)Gal(b1-4)GlcNAc
# In short: as §1
# Kdn(a2-3)Gal(b1-4)GlcNAc = molecular target: Kdn(a2-3)Gal(b1-4)GlcNAc
# In short: as §1
# [8] = molecular target: Man(a1-2)Man(a1-3)[Man(a1-2)Man(a1-6)]Man(a1-6)[Man(a1-2)Man(a1-2)Man(a1-3)]Man(b1-4)GlcNAc(b1-4)GlcNAc
# In short: as §1
# [9] = molecular target: Man(a1-3)[Man(a1-6)]Man(a1-6)[Man(a1-3)]Man(b1-4)GlcNAc(b1-4)GlcNAc
# In short: as §1
# [10] = molecular target: Neu5Ac(a2-3)Gal(b1-3)[Neu5Ac(a2-3)Gal(b1-4)]GlcNAc
# In short: as §1
# [11] = molecular target: Neu5Ac(a2-3)Gal(b1-4)[Fuc(a1-3)]GlcNAc(b1-3)Gal
# In short: as §1
# [12] = molecular target: Neu5Ac(a2-8)Neu5Ac(a2-3)[GalNAc(b1-4)]Gal(b1-4)Glc
# In short: as §1
# [13] = molecular target: Neu5Ac(a2-8)Neu5Ac(a2-8)Neu5Ac(a2-3)[GalNAc(b1-4)]Gal(b1-4)Glc
# In short: as §1
binder,measurement,setting,value
B1,glycan array binding signal (z-score),[1],-0.222
same,glycan array binding signal (z-score),[2],1.97
same,glycan array binding signal (z-score),[3],-0.335
same,glycan array binding signal (z-score),Gal(a1-2)Gal,-0.046
same,glycan array binding signal (z-score),Gal(a1-3)Gal(b1-3)GlcNAc,-0.064
same,glycan array binding signal (z-score),Gal(a1-3)Gal(b1-4)Glc,1.66
same,glycan array binding signal (z-score),[4],-0.279
same,glycan array binding signal (z-score),[5],-0.229
same,glycan array binding signal (z-score),[6],3.79
same,glycan array binding signal (z-score),[7],-0.071
same,glycan array binding signal (z-score),Kdn(a2-3)Gal(b1-4)GlcNAc,1.75
same,glycan array binding signal (z-score),[8],0.357
same,glycan array binding signal (z-score),[9],-0.154
same,glycan array binding signal (z-score),[10],-0.395
same,glycan array binding signal (z-score),[11],-0.262
same,glycan array binding signal (z-score),[12],0.013
same,glycan array binding signal (z-score),[13],-0.243
